# Laboratory results published in paper PMC10668032, “Altered binding affinity of SIX1-Q177R correlates with enhanced WNT5A and WNT pathway effector expression in Wilms tumor”.
# Whole data set: some 33,000 sequences, median “e-score” near -0.053, cut for the highest 2% near 0.38. This excerpt belongs to a sample that is enriched for the highest values.
# Molecular target: T1, SIX1 homeodomain (reference allele) (human, UniProt Q15475 108-198)
# T1 sequence: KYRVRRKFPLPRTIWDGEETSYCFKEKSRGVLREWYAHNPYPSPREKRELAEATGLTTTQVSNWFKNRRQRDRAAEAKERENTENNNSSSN
# Assay: universal protein binding microarray; Universal all-10-mer PBM (8x60K, AMADID 030236), 300 nM GST-tagged protein, Alexa Fluor 488 anti-GST; buffer, salt, pH and temperature not stated (as in Berger); high values mean tight binding
# Conditions: protein: ivt; tags: N-terminal GST; dsDNA, one strand shown
# In short: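 After in vitro transcription/translation, GST-tagged homeodomains were quantified against a recombinant GST standard curve by anti-GST western blot. They were then placed in duplicate at 300 nM final concentration on universal 'all 10-mer' protein binding microarrays of 8×60K format.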
row,Sequence,binding signal [E-score]
1,CGATCTTC,0.288 ± 0.0189
2,GACGGATC,0.358 ± 0.041
3,GAAGACAC,0.21 ± 0.0292
4,GGTATAGA,0.3008 ± 0.001
5,GTGGTGTA,0.286 ± 0.0221
6,ATAGGATC,0.367 ± 0.0232
7,ACAATACG,0.25 ± 0.0363
8,CGATCGGC,0.1802 ± 0.00119
9,GATATGGC,0.418 ± 0.0102
10,AAAGGTAT,0.337 ± 0.087
11,AACATATA,0.235 ± 0.0646
12,CGTGTATA,0.247 ± 0.0518
13,TACTGCAA,0.163 ± 0.0382
14,AGCGATAT,0.42 ± 0.0465
15,GTACGATA,0.338 ± 0.0355
16,AGGGTGTC,0.4355 ± 0.00243
17,CACACCGG,0.224 ± 0.0376
18,GATACTGA,0.42285 ± 0.000276
19,CTTATCCC,0.235 ± 0.0469
20,GACACCGA,0.383 ± 0.0167
21,AATCCCCC,0.261 ± 0.00738
22,ATATATAA,0.298 ± 0.0548

row,Sequence,binding signal [E-score]
1,ACAGATAC,0.341 ± 0.00624
2,ATGTATTG,0.209 ± 0.0502
3,ATCCCCTG,0.3344 ± 0.00285
4,CCGTATCA,0.486 ± 0.00556
5,GAGATCTA,0.172 ± 0.0177
6,CTGATACC,0.4842 ± 0.00158
7,CCACACCG,0.151 ± 0.104
8,GAACCCGA,0.19 ± 0.0702
9,ATCCGATG,0.253 ± 0.0575
10,GGGATCCA,0.375 ± 0.0614
11,GGTATATA,0.384 ± 0.0217
12,CTCGATCC,0.325 ± 0.0557
13,CCTATCTA,0.178 ± 0.0299
14,ATCCCAGG,0.246 ± 0.0889
15,CGGATAAC,0.339 ± 0.0303
16,AGTATTAC,0.188 ± 0.0763
17,ATCTGCCA,0.187 ± 0.0302
18,GAGATCTC,0.292 ± 0.0824
19,AGGATCGC,0.27 ± 0.0489
20,CCTATAGA,0.157 ± 0.037
21,AGTACGAT,0.248 ± 0.0454
22,ATATGATA,0.443 ± 0.0314

row,Sequence,binding signal [E-score]
1,CGAAGATC,0.202 ± 0.00878
2,TATCGAGA,0.293 ± 0.0133
3,CCTACACC,0.163 ± 0.0313
4,CCATGAGA,0.242 ± 0.0275
5,GGAGATAC,0.41 ± 0.00953
6,AATGGTAT,0.381 ± 0.00619
7,TACGCGCA,0.174 ± 0.0401
8,GCATATCA,0.449 ± 0.0321
9,ATCGCTTG,0.156 ± 0.032
10,AGATGATA,0.432 ± 0.0425
11,AGCAGTAT,0.313 ± 0.00754
12,GTATCTGA,0.355 ± 0.00568
13,GCGATACA,0.3759 ± 0.00354
14,GATAACTA,0.154 ± 0.00881
15,GCATACGA,0.157 ± 0.0596
16,GGATCGGA,0.38 ± 0.0357
17,ATATCTAA,0.316 ± 0.0663
18,ATACGTAG,0.276 ± 0.0521
19,ATCTAGGG,0.187 ± 0.0244
20,TCGTCTCA,0.22 ± 0.0818
21,CCTATACC,0.311 ± 0.00556
22,CGAATACC,0.233 ± 0.0485

row,Sequence,binding signal [E-score]
1,ATCGCTGG,0.23 ± 0.00422
2,AATATACA,0.222 ± 0.0386
3,TATCGTAA,0.296 ± 0.0233
4,AGTTATCC,0.295 ± 0.00593
5,ATAGGATA,0.415 ± 0.0252
6,AAATATCT,0.157 ± 0.0748
7,AAGCCGGA,0.159 ± 0.0672
8,CCTGATCG,0.197 ± 0.0659
9,AAGGTATA,0.272 ± 0.131
10,ATCCAGTC,0.179 ± 0.0594
11,GGATCCCC,0.419 ± 0.0404
12,ATTTGATA,0.397 ± 0.0881
13,AGATAAAG,0.183 ± 0.0397
14,CTGGATAC,0.387 ± 0.0256
15,AGATATAC,0.38 ± 0.0393
16,GGTGTAGA,0.317 ± 0.04
17,ACACCATC,0.312 ± 0.0186
18,ACCCTGAT,0.3 ± 0.0183
19,GATCGCGA,0.3375 ± 0.00196
20,GTAATATA,0.226 ± 0.0387
21,ATCTACAG,0.152 ± 0.023
22,ATTATATC,0.329 ± 0.0838

row,Sequence,binding signal [E-score]
1,CTTATCCA,0.186 ± 0.0114
2,AGGATACT,0.364 ± 0.0424
3,GGGGATAA,0.311 ± 0.0718
4,AGACTATA,0.204 ± 0.0102
5,CATAAGAA,0.178 ± 0.0241
6,GATATGAA,0.259 ± 0.0356
7,CCGTATCG,0.457 ± 0.0169
8,ACCCGGAA,0.184 ± 0.00414
9,CACAGATA,0.205 ± 0.00976
10,ATACCCGG,0.407 ± 0.0266
11,TAGGATCA,0.409 ± 0.017
12,CAGTGAGA,0.16 ± 0.032
13,GGTGTCAA,0.45408 ± 0.000177
14,GTAGGCCA,0.17 ± 0.0671
15,CGAGATGA,0.187 ± 0.0163
16,GATCGCAA,0.242 ± 0.0198
17,CTACACCA,0.312 ± 0.0106
18,CGTGTATC,0.404 ± 0.0303
19,ATCAGGGG,0.307 ± 0.019
20,CCCTGAGC,0.178 ± 0.0455
21,ATACCCAG,0.382
22,ATTCCGTG,0.156 ± 0.0528

row,Sequence,binding signal [E-score]
1,GAGCTGGA,0.177 ± 0.0153
2,GTCTACAC,0.152 ± 0.0214
3,ATTGGGGG,0.152 ± 0.0367
4,AGCTGGAT,0.248 ± 0.0399
5,ATCCTCAC,0.234 ± 0.0503
6,CTGATATA,0.358 ± 0.0287
7,TATCCTCA,0.37 ± 0.037
8,ATCGTACC,0.217 ± 0.0516
9,AATATGAT,0.309 ± 0.00824
10,CTGGTATA,0.255 ± 0.0119
11,GTGTCAGA,0.29 ± 0.0236
12,CCGATACA,0.355 ± 0.0604
13,ATCTATCC,0.372 ± 0.0185
14,CCGTATGA,0.217 ± 0.0235
15,ATAGCTAC,0.163 ± 0.0342
16,ACCTATAT,0.195 ± 0.0849
17,GAAGATCC,0.297 ± 0.0273
18,ATACCAAG,0.285 ± 0.0262
19,GATACCCA,0.4758 ± 0.00303
20,GATTATAA,0.165 ± 0.0198
21,AGATCTCA,0.262 ± 0.0503
22,CCTATCCA,0.232 ± 0.0293
